From PubChem BioAssay

target: Fibroblast growth factor 2 (Homo sapiens) (UniProt P09038); assay: FGF2 binders on small-molecule microarrays, primary screen, biochemical, small-molecule microarray, 635/667 nm fluorescence (AID 1133); conditions: small-molecule microarray binding, FGF2, fluorescence 635/667; higher = more signal
Sequence (P09038 whole entry, looked up): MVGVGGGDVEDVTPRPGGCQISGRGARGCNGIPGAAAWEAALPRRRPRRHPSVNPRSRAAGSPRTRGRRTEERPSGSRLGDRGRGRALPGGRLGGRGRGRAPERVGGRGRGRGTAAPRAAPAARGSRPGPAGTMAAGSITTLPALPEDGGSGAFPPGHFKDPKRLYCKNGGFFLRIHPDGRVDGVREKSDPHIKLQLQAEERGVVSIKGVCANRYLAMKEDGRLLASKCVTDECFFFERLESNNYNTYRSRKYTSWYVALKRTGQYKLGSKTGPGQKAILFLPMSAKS

| SMILES | composite z-score |
| --- | --- |
| CC(C)C(=C=CC[C@@H](O)c1ccc(OCCO)cc1)CCO | 1.25 |
| CC#CCO[Si](C#CCCCCCC)(C(C)C)C(C)C | -2.42 |
| CN(C)CCCC[C@@H]1NC(=O)[C@H]2C[C@@H](C(=O)NCc3ccc(F)cc3)[C@@H](c3ccc(O)cc3)N2C1=O | 1.93 |
| CC(C)N1CC=CC23O[C@@H]4C=CCCOC(=O)C4[C@H]2C(=O)N(CCCCCO)[C@@H]3C1=O (stereo not given in full) | -0.886 |
| COCCOC(=O)N1C(=O)[C@@]2(c3ccccc31)[C@H](C(=O)N1CCCCCCC1)[C@H]1C(=O)O[C@H](c3ccccc3)[C@H](c3ccccc3)N1[C@@H]2c1ccc(O)cc1 | 1.74 |
| C#CCN([C@H](/C=C/C1CC1)[C@@H](O)Cc1ccccc1)[C@@H](Cc1ccccc1)C(=O)OC | -0.182 |
| COC(=O)[C@@]1(Cc2ccc(F)cc2)[C@H]2c3cc(C(=O)N(C)C)n(CCn4cc([N+](=O)[O-])nc4C)c3C[C@H]2CN1C(=O)c1ccccc1 | -0.776 |
| CCOC(=O)C[C@H]1[C@H](OC(=O)Cc2ccc3c(c2)OCO3)[C@@H](NC(=O)c2ccccc2)c2cc(OCCCO)ccc2N1C(=O)Cc1ccc(OC)cc1 | -0.027 |
| C[N+](C)(C)CCCC[C@@H]1NC(=O)[C@H]2C[C@@H](C(=O)NCCCCCNC(=O)CS)[C@@H](c3ccc(O)cc3)N2C1=O | 0.826 |
| CN1C(=O)[C@]2(CCS(=O)(=O)c3ccccc3)N=C(c3ccc(OCCCO)cc3)O[C@@H]2c2ccccc21 | 0.699 |
| O=C1O[C@@H](c2ccccc2)[C@@H](c2ccccc2)N2[C@@H](c3ccc(OCCO)cc3)[C@]3(C(=O)Nc4ccc(C#CCCO)cc43)[C@@H](C(=O)Nc3nc4ccccc4s3)[C@H]12 | 0.474 |
| COCCn1c(C(=O)N2CCCC2)cc2c1C[C@H]1CN(C(=O)c3ccccc3)[C@@](Cc3ccccc3)(C(=O)OC)[C@@H]21 | 0.121 |
| CC(C)(C)N1CC=CC23O[C@@H]4/C=C\CCCOC(=O)C4[C@H]2C(=O)N(CCCCCCO)[C@@H]3C1=O (stereo not given in full) | -0.502 |
| CCCC[C@@H](O)C1=C(COC)Cn2c(=O)n(-c3ccccc3)c(=O)n2[C@H]1CO | 0.0646 |
| COC(=O)[C@@H]1N=C(c2ccc(OCCCO)cc2)O[C@@H]1c1ccccc1CN=[N+]=[N-] | -0.633 |
| CN1C=C(C(=O)OCCS(C)(=O)=O)C(C(=O)OCCS(C)(=O)=O)=CC(CCCO)=CC1c1ccc(CN2CCCC2)cc1 (stereo not given) | 0.546 |
| COCCOC(=O)N1C(=O)[C@@]2(c3ccccc31)[C@H](C(N)=O)[C@H]1C(=O)O[C@H](c3ccccc3)[C@H](c3ccccc3)N1[C@@H]2c1ccc(OCCO)cc1 | 0.807 |
| CC(C)CNC(=O)[C@@H]1c2ccccc2C(=O)N(C(C)C)[C@H]1c1ccc(CO)cc1 | 0.427 |

| SMILES | composite z-score |
| --- | --- |
| CC(C)c1ccc(NN2C(C(O)C(C)C)C=CC3C(=O)N(c4ccccc4)C(=O)C32)cc1 (stereo not given) | 0.013 |
| COCCOC(=O)N1C(=O)[C@@]2(c3cc(C#CCC(C(=O)OC)C(=O)OC)ccc31)[C@H](C(=O)N1CCCCCCC1)[C@H]1C(=O)O[C@H](c3ccccc3)[C@H](c3ccccc3)N1[C@@H]2c1ccccc1OCCO | 1.43 |
| O=C(NCCO)C1=C[C@H](Oc2ccccc2I)[C@@H](O)[C@H](NCc2ccc(F)cc2)C1 | 0.795 |
| COC(=O)Cn1c(C(=O)N(C)C)cc2c1C[C@H]1CN(C(=O)c3ccccc3)[C@@](Cc3ccc(OC)cc3)(C(=O)OC)[C@@H]21 | -0.159 |
| [N-]=[N+]=NCc1ccccc1C[C@]1(C(=O)NCc2ccccc2)N=C(c2ccc(OCCCO)cc2)O[C@H]1c1ccccc1CN=[N+]=[N-] | -0.31 |
| CC(=O)NCCCC[C@@H]1NC(=O)[C@H]2C[C@@H](C(=O)NCCCCCC[N+](C)(C)C)[C@@H](c3ccc(O)cc3)N2C1=O | 0.862 |
| [N-]=[N+]=NCc1ccccc1C[C@]1(C(=O)N2CCCCC2)N=C(c2ccc(OCCCO)cc2)O[C@H]1c1ccccc1 | 0.182 |
| COc1ccc(CCNC(=O)[C@@]2(Sc3ccc(C)cc3)CC(=O)N(C(C)C)[C@@H]2c2ccc(CO)cc2)cc1 | -1.26 |
| COC(=O)C(CC#Cc1ccc2c(c1)[C@]1(C(=O)N2)[C@H](c2ccc(O)cc2)N2[C@H](c3ccccc3)[C@H](c3ccccc3)OC(=O)[C@H]2[C@@H]1C(=O)N1CCc2cc(OC)c(OC)cc2C1)C(=O)OC | 1.17 |
| COc1ccccc1CN1C(=O)c2ccccc2[C@](Cc2ccccc2I)(C(=O)NCCCN(C)C)[C@@H]1c1ccc(CO)cc1 | 0.141 |
| CN1C(=O)C2C(C1=O)C1C=C(c3ccc(CO)cc3)C2C(c2cccs2)N1C (stereo not given) | -0.25 |
| NCCCC[C@@H]1NC(=O)[C@H]2C[C@@H](C(=O)NCc3ccc(F)cc3)[C@@H](c3cccc(OCCO)c3)N2C1=O | 1.62 |
| CC(C)(C)OC(=O)CC[C@]1(C(=O)N2CCOCC2)N=C(c2ccc(OCCCO)cc2)O[C@H]1c1ccccc1CN=[N+]=[N-] | 1.39 |
| CC(C)[C@@H](C(=O)O)n1cc(-c2ccccc2)nn1 | 0.112 |
| NCCCC[C@@H]1NC(=O)[C@H]2C[C@@H](C(=O)NCc3ccc(F)cc3)[C@@H](c3ccc(O)cc3)N2C1=O | 1.32 |
| O=C1OCCC=C[C@H]2OC34C=CCN(c5ccc(Cl)cc5)C(=O)[C@H]3N(CCO)C(=O)[C@@H]4C12 (stereo not given in full) | -1.14 |
| O=C1O[C@@H](c2ccccc2)[C@@H](c2ccccc2)N2[C@@H](c3ccc(O)cc3)[C@]3(C(=O)Nc4ccc(C#CC5=CCCCC5)cc43)[C@@H](C(=O)N3CCCCCCC3)[C@H]12 | 1.19 |
